The list is not random: actives were taken first. Their share in the collection is about 19%.
TDP1 cell CPT = DT40-hTDP1 cell growth loss with CPT; chicken DT40 Tdp1-/-;hTDP1 cells + 20 nM CPT, ATP luminescence, 48 h; Potency, µM (top dose mostly 46.2 µM), usual class: inhibitors; 420,000 compounds, 12% hits; AID 686979; also: nearly all actives have a fitted effect of over 55% in size
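Cell growth measured by CellTiter-Glo luminescence after a minimum 48 h, 37 C compound exposure with 20 nM CPT in Tdp1-knockout DT40 cells stably expressing hTDP1, seeded 400/well; qHTS titration format.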
IL-1B inflam inh = inhibitors of inflammasome signaling (IL-1 beta secretion). THP-1 LPS/ATP IL-1B secretion, AlphaLISA, 16 h; hits give low values. activity change, % at 57.5 µM. 360,000 compounds, 4.7% hits. AID 743279; in the data active = activity change below about -50%; inconclusive = mostly about -30% to -49%
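Secreted IL-1B measured by AlphaLISA bead assay after 16 h compound exposure of THP-1 cells; compounds (final up to 57.5 uM) added 1 h before LPS (250 ng/mL) and ATP (1.25 mM) stimulation; lower signal means less secretion.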
HT1080 IDH1KD tx = HT-1080 IDH1 knockdown cell toxicity (counter line). HT-1080 IDH1 knockdown viability, ATP luminescence, 48 h. Potency, µM (series often up to 46.1 µM), actives largely listed as cytotoxic. 360,000 compounds, 2% hits
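CellTiter-Glo luminescence after 48 h compound exposure at 37 degrees C of IDH1-knockdown HT-1080 cells in 5% FBS RPMI. %Activity scaled between DMSO wells and cell-free media wells, with curves fitted and assigned curve classes.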
HT1080-NT tox = kills 2HG-producing HT-1080-NT fibrosarcoma cells; Potency, µM (series often up to 46.1 µM), most hits filed as cytotoxic; 360,000 compounds, 1.6% hits; HT-1080-NT fibrosarcoma viability, CellTiter-Glo ATP luminescence, 48 h;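 also: NT is the 2HG producing partner of a matched IDH1 knockdown line; nearly all actives have a fitted effect of over 55% in size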
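Compounds were tested in concentration-response format on HT-1080-NT cells for 48 hours at 37 degrees C. Cell viability came from CellTiter-Glo luminescence; curves were classified by r2, response magnitude and activity.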
TDP1 cell noCPT = qHTS for Inhibitors of human tyrosyl-DNA phosphodiesterase 1 (TDP1): qHTS in cells in absence of CPT. Potency, µM (series often up to 46.2 µM), usual class: inhibitors. 420,000 compounds, 15% hits. DT40 Tdp1-/- hTDP1 cells, no CPT, ATP luminescence, 48 h. AID 686978, 2013; also: nearly all actives have a fitted effect of over 55% in size
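No-CPT arm: Tdp1-/-;hTDP1 DT40 cells (400/well) plus compounds, incubated ≥48 hr at 37 °C. Readout CellTiter-Glo luminescence.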
Hits are given with their value; . = inactive; ? = inconclusive; / = no result given; ! = not active in a repeat; [ ] = dose if it differs, or a comment. Unless noted, calls follow the shape of the dose curve; as a rule, active = well fitted curve in the direction sought with a large enough effect; inconclusive = small, poorly fitted or top-dose-only effect, or another doubt; inactive = no such curve, though single readings can be large; an effect the other way counts as inactive or inconclusive.

SMILES	TDP1 cell CPT	IL-1B inflam inh	HT1080 IDH1KD tx	HT1080-NT tox	TDP1 cell noCPT
O=C(Nc1ccc(S(=O)(=O)Nc2ccc(Cl)cc2)cc1)C1CCCO1 (configuration not stated)	15.8µM	.	?	.	12.6µM
CCOC(=O)C1(Cc2ccccc2)CCN(Cc2ccon2)CC1	.	.	.	.	.
Cc1ccc(S(=O)(=O)N(Cc2ccc([N+](=O)[O-])cc2)C(=O)N2CCN(C)CC2)cc1	.	.	.	.	.
COc1ccc(-n2c(C)cc(C(=O)COC(=O)Cn3cnc4ccccc43)c2C)cc1	16µM	.	?	.	18µM
COc1cccc(OCCn2cc(C(C)=O)c3ccccc32)c1	11.6µM	.	?	?	18.4µM
O=C1C2=C(c3ccccc31)[N+](=O)C1CCCCC1N2[O-] (configuration not stated)	23µM	.	.	.	15µM
CCC(C)(C)n1nnnc1C(C(C)C)N(CCN1CCOCC1)Cc1cc2cccc(C)c2[nH]c1=O (configuration not stated)	18.4µM	.	?	.	.
Cn1nc(C(C)(C)C)cc1C(=O)NCc1ccc2c(c1)OCO2	4.6µM	.	?	?	1.8µM
CCCCCCCCCCCCCCCCCC(=O)[O][Al]	.	/	/	/	.
CCS(=O)(=O)N1CCc2cc(C(=O)Nc3cc(Cl)ccc3C)ccc21	29.1µM	/	/	/	23.1µM
C[C@H]1CN([C@@H](C)CO)C(=O)CCCn2nncc2CO[C@@H]1CN(C)S(=O)(=O)c1ccc(-c2ccccc2)cc1	.	.	.	.	.
Cc1ccc(OCC(=O)Nc2cccc(OCc3cc(=O)n4cccc(C)c4n3)c2)cc1C	14.6µM	/	/	/	18.4µM
Cc1cc(CNC(=O)Cc2ccccc2)c2ccccc2n1	?	.	.	.	?
CN(C)c1ccc(/C=C2\Oc3ccc(C#Cc4cccc(N)c4)cc3C2=O)cc1	?	.	.	.	.
Cc1nn(-c2ccccc2)c2sc(C(=O)NNC(=O)COc3ccccc3)cc12	.	.	?	?	.
Cc1ccc(NNC(=O)Nc2ccc(Cl)cc2)nn1	21µM	.	.	.	?
COc1ccc(-c2n[nH]c(=S)n2-c2cc(OC)ccc2OC)cc1	.	.	.	.	.
COc1cc2c(cc1OC)C(C)N(C(=O)Nc1ccc(F)cc1)CC2 (configuration not stated)	13µM	.	?	?	7.3µM
Cn1c(=O)n(CCc2ccccc2)c(=O)c2c1nc1n2CCN1c1ccc(Cl)cc1	.	/	/	/	.
O=C(Cc1ccc(S(=O)(=O)N2CCOCC2)s1)Nc1ccc(N2CCOCC2)cc1	.	.	.	.	.
COc1ccc(Cn2c(CCC(=O)NCc3ccco3)nc3cccnc32)cc1	.	.	.	.	.
CC(C)S(=O)(=O)N1CCCC(C(=O)c2cccc(Cl)c2)C1 (configuration not stated)	.	.	.	.	?
Cc1ccccc1-c1noc(-c2cccnc2N2CCN(c3ccccc3)CC2)n1	.	/	/	/	?
COC(=O)c1ccccc1S(=O)(=O)N1CCC(c2nc3ccccc3o2)CC1	.	.	.	.	?
C=C1C(=O)O[C@H]2[C@H]1[C@H](OC(=O)/C(C)=C\C)C[C@]1(CO1)[C@@H]1[C@H](OC(C)=O)C=C(C)[C@]21O	12µM	-104	?	.	13µM
SMILES	TDP1 cell CPT	IL-1B inflam inh	HT1080 IDH1KD tx	HT1080-NT tox	TDP1 cell noCPT
CCOc1cccc(C2C=C(c3ccc4c(c3)OCO4)NC(c3cccc(Br)c3)N2)c1O (configuration not stated)	10µM	/	/	/	10µM
O=C(CN1C2=NCCN2c2ccccc21)C12CC3CC(CC(C3)C1)C2	21µM	?	.[9.24 µM]	21µM	16µM
COc1cccc(/C=N/Nc2nc3ccccc3n3cnnc23)c1	.	.	.	.	?
CS(=O)(=O)N1CCN(C2CCN(Cc3ccccc3)CC2)CC1	.	.	.	.	.
Cc1ccc(C2=CC(=O)C[C@H](c3ccc(Cl)cc3)C2)cc1	23.1µM	.	.	.	?
CCC(C)C1Nc2ccc(C(=O)NCCc3ccc(OC)c(OC)c3)cc2NC1=O (configuration not stated)	16µM	.	?	?	?
CCOc1cc(C2C(C(=O)OC)=C(C)NC3=C2C(=O)c2ccccc23)cc(Br)c1OCC (configuration not stated)	?	/	/	/	5.17µM
Cc1cccc(C)c1Nc1nnc(SCC(=O)c2ccc(Br)s2)s1	?	.	.	.	16.4µM
OC(c1ccc(F)c(F)c1)c1nc(-c2cccc(C(F)(F)F)c2)cs1 (configuration not stated)	16.4µM	.	?	?	?
O=C(NC(=S)Nc1ccc(O)cc1)c1ccccc1Cl	.	.	.	.	.
Cn1nc(C(=O)NCc2ccccc2)c2ccccc2c1=O	.	.	.	.	.
COc1ccccc1-n1cnnc1SCC(=O)c1cc(C)n(Cc2cccs2)c1C	?	.	.	.	?
Cc1ccccc1C(=O)Nc1nnc(SCc2cc(=O)n3ccccc3n2)s1	.	/	/	/	.
O=S(=O)(c1cnc[nH]1)N1CCN(C(c2ccc(F)cc2)c2ccc(F)cc2)CC1	.	.	.	.	?
CCC(NC(=O)c1cncc(Br)c1)c1ccccc1 (configuration not stated)	.	.	.	.	.
CC(C)CCSc1nc2[nH]ncc2c(=O)[nH]1	.	.	.	.	.
O=C(OCc1cc(=O)c(OC(=O)c2ccccc2)co1)c1ccccc1	.	.	.	.	.
CCOc1cccc(C(=O)Nc2ccccc2N2CCN(C(=O)C(C)C)CC2)c1	?	-53.1	.	.	?
Cc1cccc(C(=O)Nc2nnc(S(=O)(=O)N3CCCc4ccccc43)s2)c1	?	/	/	/	16µM
Cc1ncc(COC(=O)C(C)C)c2cc(C(=O)Nc3ccccc3C(F)(F)F)c(=O)oc12	.	/	/	/	.
F[B-](F)(F)c1cc2cc(Br)ccc2s1	.	-62	.	.	.
CC(O)(Cc1cccnc1)c1cccs1 (configuration not stated)	.	.	.	.	.
COc1nc(-c2ccc(Cl)cc2)ccc1-c1noc(-c2ccco2)n1	?	.	.	.	.
Cc1onc(-c2ccccc2)c1CNC(=O)Nc1cccc(Cl)c1	?	-65.9	?	.	?
CCN(CC)c1ccc2cc(C(=O)c3cccs3)c(=O)oc2c1	18µM	-52	.	.	?

Screens: PubChem, National Center for Advancing Translational Sciences (NCATS)
